In PubChem BioAssay (NCATS):
Values joined by “and” are separate entries in the source; they are usually repeats but may differ in a detail not shown here. Equal entries are not always repeated. Results filed as inconclusive are left out. Active and inactive are the calls of the source. Unless noted, calls follow the shape of the dose curve; as a rule, active = well fitted curve in the direction sought with a large enough effect; inconclusive = small, poorly fitted or top-dose-only effect, or another doubt; inactive = no such curve, though single readings can be large; an effect the other way counts as inactive or inconclusive.

What was measured:
[1] = target: Cytochrome P450 2D6 (Homo sapiens) (UniProt P10635); assay: Cytochrome P450 family 2 subfamily D member 6 (CYP2D6) small molecule antagonists: luciferase biochemical (cell-free) qHTS assay (AID 1645840; active = well fitted curve in the direction sought with a large enough effect in the repeat runs; an effect the other way counts as inactive or inconclusive; also: potency is read from the fitted curve at half-maximal effect; nearly all actives have a fitted effect of over 55% in size)
Method in brief: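 P450-Glo CYP2D6 system: proluciferin substrate converted by enzyme to luciferin, read by luminescence proportional to activity. Enzyme-substrate mix with compound 10 min at room temperature, then NADPH regeneration 1 h before detection reagent.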

[2] = Primary qHTS for inhibitors of nuclear receptor binding SET domain protein 2 (NSD2) in an RCH-ACV wild type WT cells (2C) (AID 1645877); also: nearly all actives have a fitted effect of over 70% in size; also: potency is read from the fitted curve at half-maximal effect
[3] = target: Cytochrome P450 2C9 (Homo sapiens) (UniProt P11712); assay: Cytochrome P450 family 2 subfamily C member 9 (CYP2C9) small molecule antagonists: luciferase biochemical (cell-free) qHTS assay (AID 1645842; active = well fitted curve in the direction sought with a large enough effect in the repeat runs; an effect the other way counts as inactive or inconclusive; also: nearly all actives have a fitted effect of over 55% in size; also: potency is read from the fitted curve at half-maximal effect)
Method in brief: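 P450-Glo CYP2C9 system: proluciferin substrate with enzyme in mix containing 0.4% BSA, 10 min at room temperature, then NADPH regeneration solution added and incubated 1 h at 37C. Detection reagent stopped reaction; luminescence read after 20 min as RLU.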

[4] = Primary qHTS for inhibitors of nuclear receptor binding SET domain protein 2 (NSD2) in an isogenic RCH-ACV NSD2 p.E1099K mutant (9B) (AID 1645876); also: nearly all actives have a fitted effect of over 70% in size; also: potency is read from the fitted curve at half-maximal effect
[5] = target: N-terminal Xaa-Pro-Lys N-methyltransferase 1 (Homo sapiens) (UniProt Q9BV86); assay: Confirmatory qHTS for Inhibitors of N-terminal methyltransferase 1 (NTMT1): MTaseGlo Assay (AID 1645874); also: potency is read from the fitted curve at half-maximal effect; nearly all actives have a fitted effect of over 65% in size
Method in brief: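 MTase-Glo luminescence measured SAH formed by 125 nM NTMT1 from 100 uM SAM and 1 uM SPKRIA peptide over 30 min at room temperature, following 15 min compound preincubation. Percent inhibition against no-enzyme and DMSO controls gave 4-parameter Hill fits.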

[6] = target: Catechol O-methyltransferase (Homo sapiens) (UniProt P21964); assay: Confirmatory Screen for Target Class Profiling of Small Molecule Inhibitors of Methyltransferases (AID 1745852); settings: MTase-Glo luminescence, SAH detection, recombinant enzyme; measured here: COMT max response; stronger effect = lower value
Chain of Catechol O-methyltransferase (Homo sapiens) (P21964 whole entry, looked up): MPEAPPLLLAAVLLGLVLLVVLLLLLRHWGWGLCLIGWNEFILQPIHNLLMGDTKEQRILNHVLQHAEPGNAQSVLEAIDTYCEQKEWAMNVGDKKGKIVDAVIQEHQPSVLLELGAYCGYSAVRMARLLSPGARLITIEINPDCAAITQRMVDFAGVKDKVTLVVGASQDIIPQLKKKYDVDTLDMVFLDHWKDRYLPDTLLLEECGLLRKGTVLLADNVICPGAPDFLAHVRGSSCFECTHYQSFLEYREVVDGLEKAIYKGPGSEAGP

Chain of Cytochrome P450 2C9 (Homo sapiens) (P11712 whole entry, looked up): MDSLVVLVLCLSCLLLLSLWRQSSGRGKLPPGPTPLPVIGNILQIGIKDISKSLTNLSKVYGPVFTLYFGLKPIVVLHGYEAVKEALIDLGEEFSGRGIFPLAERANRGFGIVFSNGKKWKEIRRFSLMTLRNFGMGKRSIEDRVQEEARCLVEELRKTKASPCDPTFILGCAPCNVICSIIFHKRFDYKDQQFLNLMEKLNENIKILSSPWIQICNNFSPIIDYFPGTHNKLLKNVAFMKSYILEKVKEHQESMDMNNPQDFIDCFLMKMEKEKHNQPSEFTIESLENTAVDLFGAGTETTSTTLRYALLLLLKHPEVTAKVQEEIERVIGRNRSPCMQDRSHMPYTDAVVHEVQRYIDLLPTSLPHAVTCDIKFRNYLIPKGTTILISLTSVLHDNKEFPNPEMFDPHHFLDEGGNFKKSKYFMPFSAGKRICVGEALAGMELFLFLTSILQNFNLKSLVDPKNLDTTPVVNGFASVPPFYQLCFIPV
Chain of Cytochrome P450 2D6 (Homo sapiens) (P10635 whole entry, looked up): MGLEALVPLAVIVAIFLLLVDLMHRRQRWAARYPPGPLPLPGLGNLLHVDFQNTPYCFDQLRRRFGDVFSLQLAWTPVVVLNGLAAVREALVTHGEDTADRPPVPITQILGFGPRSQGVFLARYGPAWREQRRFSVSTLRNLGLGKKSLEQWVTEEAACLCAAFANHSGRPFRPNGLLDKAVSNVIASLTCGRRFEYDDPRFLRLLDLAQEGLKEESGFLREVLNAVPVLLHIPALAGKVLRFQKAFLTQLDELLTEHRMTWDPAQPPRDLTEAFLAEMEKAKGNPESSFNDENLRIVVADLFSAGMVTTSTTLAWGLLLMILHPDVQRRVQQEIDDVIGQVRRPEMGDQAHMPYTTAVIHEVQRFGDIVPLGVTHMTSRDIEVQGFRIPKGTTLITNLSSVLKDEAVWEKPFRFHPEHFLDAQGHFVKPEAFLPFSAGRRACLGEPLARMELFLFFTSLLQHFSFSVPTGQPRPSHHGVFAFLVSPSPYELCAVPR
Chain of N-terminal Xaa-Pro-Lys N-methyltransferase 1 (Homo sapiens) (Q9BV86 whole entry, looked up): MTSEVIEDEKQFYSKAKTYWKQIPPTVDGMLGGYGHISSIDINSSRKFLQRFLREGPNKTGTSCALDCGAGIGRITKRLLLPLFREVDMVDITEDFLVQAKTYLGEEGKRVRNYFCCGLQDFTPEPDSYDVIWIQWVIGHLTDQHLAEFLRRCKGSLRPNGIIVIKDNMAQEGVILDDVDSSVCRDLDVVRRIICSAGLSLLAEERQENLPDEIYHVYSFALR

## CN(C)CCn1cc(S(=O)(=O)c2cccc(F)c2)c2cccnc21
[1]
  Potency: 21.3 µM (active)
[2]
  Potency: inactive

## Cc1cc(NC(=O)Nc2ccc(F)c(F)c2)n(-c2ccccc2)n1
[3]
  Potency: 12 µM (active)
[4]
  Potency: inactive
[2]
  Potency: inactive

## C[C@@H]1CCN(C(=O)N2CCCC2)C[C@@H]1N(C)c1ncnc2[nH]ccc12
[3]
  Potency: inactive

## COC(=O)N[C@@H](C)CNc1nccc(-c2cn(C(C)C)nc2-c2cc(Cl)cc(NS(C)(=O)=O)c2F)n1
[3]
  Potency: inactive
[4]
  Potency: inactive

## N#Cc1c(Oc2ccc(F)c(NC(=O)Cc3cccc(C(F)(F)F)c3)c2)ccc2nc(NC(=O)C3CC3)sc12
[3]
  Potency: 0.338 µM (active)
[4]
  Potency: 578 nM (active)
[2]
  Potency: 1.15 µM (active)

## O=C(NCc1ccc(S(=O)(=O)c2cc(F)cc(F)c2)cc1)c1ccc2nccn2c1
[3]
  Potency: inactive
[4]
  Potency: inactive
[2]
  Potency: inactive

## O=C(NCc1ccc(F)cc1)C(=O)c1c[nH]c2ccccc12
[3]
  Potency: 1.9 µM (active)

## O=C(Nc1ccc(Cl)cc1F)c1ccccc1O
[3]
  Potency: 9.52 µM (active)

## CC(C)Oc1ccc(C(=O)NC(CNC(=O)CN(C)C)Cc2ccc(-c3cn4cccc(C(C)O)c4n3)cc2)cc1Cl (stereo unspecified)
[3]
  Potency: 13.5 µM (active)
[4]
  Potency: 163 nM (active)

## CCOc1cc(C(=O)N2CCC(N3CCN(C)CC3)CC2)ccc1Nc1ncc2c(n1)N(C1CCCC1)c1ccccc1C(=O)N2C
[3]
  Potency: inactive
[4]
  Potency: 1.15 µM (active) and 1.86 µM (active)
[2]
  Potency: 1.29 µM (active) and 1.66 µM (active)

## CCN1CCN(Cc2ccc(Nc3ncc(F)c(-c4cc(F)c5nc(C)n(C(C)C)c5c4)n3)nc2)CC1
[3]
  Potency: inactive
[5]
  Potency: 20 µM (active)
[4]
  Potency: 728 nM (active) and 468 nM (active)
[2]
  Potency: 649 nM (active) and 417 nM (active)
[6]
  activity: -78.7%
